Calls of active or inactive are those of the source. Rule for the calls: active = hit-call score of the fitted dose curve at least 0.9, where 1 is the maximum; inactive = score below 0.9.
Legend:
[1] = BSK_CASM3C_SRB: Viability Assessment in the BioMAP Diversity Plus: CASM3C Assay (AID 2283050); details: primary human coronary artery smooth muscle cells;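 note: cells exposed to compound for 24 h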
[2] = read-out: Thrombomodulin, THBD (gene 7056); assay: BSK_CASM3C_Thrombomodulin: BioMAP Diversity Plus: CASM3C Assay for Thrombomodulin Biomarker Activity (AID 2283051); details: primary human coronary artery smooth muscle cells; actives raise or lower the signal;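 note: thrombomodulin protein level measured by ELISA 24 h after dosing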
[3] = read-out: Tissue Factor, F3 (gene 2152); assay: BSK_CASM3C_TissueFactor: BioMAP Diversity Plus: CASM3C Assay for Tissue Factor Biomarker Activity (AID 2283052); details: primary human coronary artery smooth muscle cells; actives raise or lower the signal;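 note: cell surface tissue factor protein level read by ELISA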
[4] = read-out: Interferon-gamma inducible Protein 10 (IP10), CXCL10 (gene 3627); assay: BSK_hDFCGF_IP10: BioMAP Diversity Plus: hDFCGF Assay for Interferon-gamma inducible Protein 10 (IP10) Biomarker Activity (AID 2283053); details: primary human foreskin fibroblasts; actives raise or lower the signal
Outline: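 Primary human foreskin fibroblasts exposed to chemicals for 24 h. IP-10 measured by ELISA; changes fitted bidirectionally against DMSO baseline.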

[5] = read-out: Urokinase-type plasminogen activator receptor (uPAR), PLAUR (gene 5329); assay: BSK_CASM3C_uPAR: BioMAP Diversity Plus: CASM3C Assay for Urokinase-type plasminogen activator receptor (uPAR) Biomarker Activity (AID 2283054); details: primary human coronary artery smooth muscle cells; actives raise or lower the signal;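 note: cell-surface uPAR protein level quantified by ELISA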
[6] = read-out: Vascular cell adhesion molecule 1 (VCAM1), VCAM1 (gene 7412); assay: BSK_CASM3C_VCAM1: BioMAP Diversity Plus: CASM3C Assay for Vascular cell adhesion molecule 1 (VCAM1) Biomarker Activity (AID 2283055); details: primary human coronary artery smooth muscle cells; actives raise or lower the signal;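 note: VCAM-1 protein level quantified by ELISA on the cells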
[7] = read-out: Collagen III, COL3A1 (gene 1281); assay: BSK_hDFCGF_CollagenIII: BioMAP Diversity Plus: hDFCGF Assay for Collagen III Biomarker Activity (AID 2283056); details: primary human foreskin fibroblasts; actives raise or lower the signal
Outline: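 Cells: human foreskin fibroblasts, primary. Dosing followed by 24 h incubation, then ELISA for collagen III. Both increases and decreases scored relative to DMSO.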

[8] = read-out: Epidermal growth factor receptor (EGFR), EGFR (gene 1956); assay: BSK_hDFCGF_EGFR: BioMAP Diversity Plus: hDFCGF Assay for Epidermal growth factor receptor (EGFR) Biomarker Activity (AID 2283057); details: primary human foreskin fibroblasts; actives raise or lower the signal
Outline: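 Primary human foreskin fibroblasts (hDFCGF system), sampled 24 h after dosing; EGFR quantified by ELISA. Bidirectional fit relative to DMSO baseline; SRB total-protein staining in parallel cultures for cytotoxicity.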

[9] = read-out: Interleukin-8 (IL8), CXCL8 (gene 3576); assay: BSK_hDFCGF_IL8: BioMAP Diversity Plus: hDFCGF Assay for Interleukin-8 (IL8) Biomarker Activity (AID 2283058); details: primary human foreskin fibroblasts; actives raise or lower the signal
Outline: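 IL-8 levels from compound-treated primary human fibroblasts were read by ELISA at 24 h, with DMSO serving as baseline for bidirectional fitting.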

[10] = BSK_hDFCGF_Proliferation: Cell Proliferation Assessment in the BioMAP Diversity Plus: hDFCGF Assay (AID 2283059); details: primary human foreskin fibroblasts;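 note: curves fitted for both rise and fall of signal versus DMSO baseline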
Outline: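 Total protein read at 560 nm after 0.1% SRB staining of TCA-fixed human skin fibroblasts, […]. Activity is fitted in both directions relative to DMSO as baseline.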

Measured: AC50

O=C(O)CCCOc1ccc(Cl)cc1Cl
inactive: all assays above

Clc1ccccc1-c1nnc(-c2ccccc2Cl)nn1
active: [4] 14.5 µM | [7] 3 µM
not listed: [9]
inactive: all other assays above

O=[N+]([O-])/N=C1\NCCN1Cc1ccc(Cl)nc1
not listed: [9]
inactive: all other assays above

CC1(C)C(C=C(Cl)Cl)C1C(=O)OC(C#N)c1ccc(F)c(Oc2ccccc2)c1 (stereo unspecified)
active: [2] 33.8 µM | [7] 0.189 µM | [8] 3.84 µM | [10] 13.2 µM
not listed: [9]
inactive: all other assays above

OCCOc1ccccc1
not listed: [9]
inactive: all other assays above

CC(C)N(C(=O)COc1nnc(C(F)(F)F)s1)c1ccc(F)cc1
active: [4] 22.9 µM | [10] 15.9 µM
not listed: [9]
inactive: all other assays above

C[C@H]1[C@H](c2ccc(Cl)cc2)SC(=O)N1C(=O)NC1CCCCC1
active: [2] 14.9 µM | [4] 20 µM | [7] 5.46 µM | [10] 9.3 µM
not listed: [9]
inactive: all other assays above

CNC(=O)Oc1cccc(N=CN(C)C)c1
active: [4] 15.2 µM | [10] 24.2 µM
not listed: [9]
inactive: all other assays above

CNC(=O)/C=C(\C)OP(=O)(OC)OC
not listed: [9]
inactive: all other assays above

COC(=O)c1ccccc1S(=O)(=O)NC(=O)N(C)c1nc(C)nc(OC)n1
active: [4] 28.7 µM
not listed: [9]
inactive: all other assays above

CCCN(CCOc1c(Cl)cc(Cl)cc1Cl)C(=O)n1ccnc1
active: [2] 3.97 µM | [4] 30.7 µM | [7] 31.1 µM | [10] 21 µM
not listed: [9]
inactive: all other assays above

O=C1c2ccccc2C(=O)N1SC(Cl)(Cl)Cl
inactive: [3] | [7] | [8]
active: [1] 29 µM | [2] 4.99 µM | [4] 20 µM | [5] 33.8 µM | [10] 29.7 µM

COC(=O)c1ccccc1S(=O)(=O)NC(=O)Nc1nc(C)nc(OC)n1
not listed: [9]
inactive: all other assays above

COC(=O)c1ccccc1CS(=O)(=O)NC(=O)Nc1nc(OC)cc(OC)n1
not listed: [9]
inactive: all other assays above

CC1(c2ccc(Oc3ccccc3)cc2)OC(=O)N(Nc2ccccc2)C1=O (stereo unspecified)
active: [5] 5.52 µM | [6] 18 µM
not listed: [9]
inactive: all other assays above

N#CN
not listed: [9]
inactive: all other assays above

COP(=S)(OC)Oc1ccc([N+](=O)[O-])cc1
active: [4] 20.3 µM | [7] 16.6 µM
not listed: [9]
inactive: all other assays above

O=[N+]([O-])c1c(Cl)c(Cl)c(Cl)c(Cl)c1Cl
active: [2] 24.8 µM | [4] 38 µM | [7] 14.9 µM | [10] 19.7 µM
not listed: [9]
inactive: all other assays above

CCN(CC)C(=O)SCc1ccc(Cl)cc1
not listed: [9]
inactive: all other assays above

Cc1cc(C)nc(NC(=O)NS(=O)(=O)c2ccccc2C(=O)OC2COC2)n1
not listed: [9]
inactive: all other assays above

N#Cc1c(Cl)c(Cl)c(Cl)c(C#N)c1Cl
inactive: [2] | [8]
active: [1] 2 µM | [4] 0.148 µM | [5] 5.03 µM | [6] 1.62 µM | [7] 0.148 µM | [10] 0.148 µM

CNC(=O)Oc1ccccc1OC(C)C
not listed: [9]
inactive: all other assays above

CCC(C)Nc1c([N+](=O)[O-])cc(C(C)(C)C)cc1[N+](=O)[O-] (stereo unspecified)
active: [4] 15.3 µM | [8] 33 µM | [10] 20 µM
not listed: [9]
inactive: all other assays above

CCOc1nc(NC)nc(NC(=O)NS(=O)(=O)c2ccccc2C(=O)OC)n1
active: [4] 26.5 µM
not listed: [9]
inactive: all other assays above

COc1nn(CSP(=S)(OC)OC)c(=O)s1
active: [4] 20 µM
not listed: [9]
inactive: all other assays above

COP(=O)(OC)OC=C(Cl)Cl
not listed: [9]
inactive: all other assays above

COc1cc(OC)nc(NC(=O)NS(=O)(=O)c2cc(NC=O)ccc2C(=O)N(C)C)n1
not listed: [9]
inactive: all other assays above

CC[C@H](C)[C@H]1O[C@]2(C=C[C@@H]1C)C[C@@H]1C[C@@H](C/C=C(\C)[C@@H](O[C@H]3C[C@H](OC)[C@@H](O[C@H]4C[C@H](OC)[C@@H](O)[C@H](C)O4)[C@H](C)O3)[C@@H](C)/C=C/C=C3\CO[C@@H]4[C@H](O)C(C)=C[C@@H](C(=O)O1)[C@]34O)O2 (tested in a mixture with another compound)
inactive: [2] | [3]
active: [1] 15 µM | [4] 10.7 µM | [5] 12.2 µM | [6] 15 µM | [7] 6.63 µM | [8] 5.21 µM | [10] 5.3 µM
